Key:
Assay in all cases: DAPPL (digital affinity profiling via proximity ligation, sequencing); 10 mM Tris-HCl pH 7.5, 50 mM NaCl, 1 mM DTT, 4% glycerol, room temperature, 30 min; GST-TFs on glutathione beads, 16-mer random dsDNA library, 0.1% formaldehyde crosslink after washing; high values mean tight binding
FEV = molecular target: T1, FEV (Homo sapiens, UniProt Q99581 1-238); conditions: protein: recombinant; tags: N-terminal GST; dsDNA, one strand shown
T1 sequence: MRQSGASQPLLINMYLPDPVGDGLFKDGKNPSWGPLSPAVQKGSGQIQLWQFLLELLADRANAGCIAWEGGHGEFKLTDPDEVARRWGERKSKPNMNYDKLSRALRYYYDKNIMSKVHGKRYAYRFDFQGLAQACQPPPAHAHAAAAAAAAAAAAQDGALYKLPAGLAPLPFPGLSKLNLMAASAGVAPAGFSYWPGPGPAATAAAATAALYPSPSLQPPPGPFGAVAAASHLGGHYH
How it was run: (§1)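 Human transcription factors were made in yeast as GST fusions, captured on glutathione beads and barcoded with DNA. With a tag-only sample included, the pool was incubated with 200 nmole of a random double-stranded 16-mer DNA library in Tris/NaCl/DTT/glycerol buffer at room temperature for 30 min, then crosslinked with 0.1% formaldehyde after washing, ligated by proximity, amplified and sequenced. For binding signal, each hexamer's read frequency for a factor is divided by its frequency for the tag-only sample.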

ETV5 = ETV5 (Homo sapiens, UniProt P41161 1-510); conditions: protein: recombinant; tags: N-terminal GST; dsDNA, one strand shown
ETV5, sequence (P41161 whole entry): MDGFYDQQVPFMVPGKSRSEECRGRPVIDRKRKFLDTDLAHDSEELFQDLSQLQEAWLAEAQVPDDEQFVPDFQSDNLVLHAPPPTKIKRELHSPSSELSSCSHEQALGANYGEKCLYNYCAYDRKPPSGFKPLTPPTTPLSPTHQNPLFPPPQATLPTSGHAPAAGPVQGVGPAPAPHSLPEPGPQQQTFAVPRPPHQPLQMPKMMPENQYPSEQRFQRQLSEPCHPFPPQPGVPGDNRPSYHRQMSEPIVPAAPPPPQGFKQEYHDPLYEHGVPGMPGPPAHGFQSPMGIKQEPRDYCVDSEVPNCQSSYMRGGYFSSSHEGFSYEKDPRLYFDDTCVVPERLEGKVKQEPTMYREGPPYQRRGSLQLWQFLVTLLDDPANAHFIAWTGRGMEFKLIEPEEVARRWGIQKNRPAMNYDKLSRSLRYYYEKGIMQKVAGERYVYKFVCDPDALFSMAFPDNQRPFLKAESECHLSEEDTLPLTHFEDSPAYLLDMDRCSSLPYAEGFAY
How it was run: as §1

HSF1 = HSF1 (Homo sapiens, UniProt Q00613 1-529); conditions: protein: recombinant; tags: N-terminal GST; chain copies: 3; dsDNA, one strand shown
HSF1, sequence (Q00613 whole entry): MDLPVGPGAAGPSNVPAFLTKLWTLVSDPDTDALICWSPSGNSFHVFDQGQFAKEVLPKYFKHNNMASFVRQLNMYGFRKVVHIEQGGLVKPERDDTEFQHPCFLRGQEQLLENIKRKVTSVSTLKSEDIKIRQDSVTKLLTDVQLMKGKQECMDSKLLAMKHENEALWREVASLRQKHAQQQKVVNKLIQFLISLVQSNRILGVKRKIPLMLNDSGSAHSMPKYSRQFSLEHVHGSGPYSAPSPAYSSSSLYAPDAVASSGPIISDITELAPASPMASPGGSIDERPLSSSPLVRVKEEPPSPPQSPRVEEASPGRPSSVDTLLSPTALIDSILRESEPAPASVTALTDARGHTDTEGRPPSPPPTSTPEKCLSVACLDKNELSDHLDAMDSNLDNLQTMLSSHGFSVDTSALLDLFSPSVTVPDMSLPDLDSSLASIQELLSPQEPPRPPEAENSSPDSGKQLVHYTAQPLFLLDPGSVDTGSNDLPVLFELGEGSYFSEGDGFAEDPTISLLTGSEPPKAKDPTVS
How it was run: as §1

SPIC = molecular target: T2, SPIC (Homo sapiens, UniProt Q8N5J4 1-248); conditions: protein: recombinant; tags: N-terminal GST; dsDNA, one strand shown
T2 sequence: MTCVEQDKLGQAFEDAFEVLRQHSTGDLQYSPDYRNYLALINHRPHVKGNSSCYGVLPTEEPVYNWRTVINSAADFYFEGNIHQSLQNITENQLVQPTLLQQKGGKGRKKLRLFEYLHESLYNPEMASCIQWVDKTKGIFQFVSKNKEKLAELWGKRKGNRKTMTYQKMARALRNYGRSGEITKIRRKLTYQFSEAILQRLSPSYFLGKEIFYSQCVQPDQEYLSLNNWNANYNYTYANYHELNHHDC
How it was run: as §1

ELF4 = ELF4 (Homo sapiens, UniProt Q99607 1-663); conditions: protein: recombinant; tags: N-terminal GST; dsDNA, one strand shown
ELF4, sequence (Q99607 whole entry): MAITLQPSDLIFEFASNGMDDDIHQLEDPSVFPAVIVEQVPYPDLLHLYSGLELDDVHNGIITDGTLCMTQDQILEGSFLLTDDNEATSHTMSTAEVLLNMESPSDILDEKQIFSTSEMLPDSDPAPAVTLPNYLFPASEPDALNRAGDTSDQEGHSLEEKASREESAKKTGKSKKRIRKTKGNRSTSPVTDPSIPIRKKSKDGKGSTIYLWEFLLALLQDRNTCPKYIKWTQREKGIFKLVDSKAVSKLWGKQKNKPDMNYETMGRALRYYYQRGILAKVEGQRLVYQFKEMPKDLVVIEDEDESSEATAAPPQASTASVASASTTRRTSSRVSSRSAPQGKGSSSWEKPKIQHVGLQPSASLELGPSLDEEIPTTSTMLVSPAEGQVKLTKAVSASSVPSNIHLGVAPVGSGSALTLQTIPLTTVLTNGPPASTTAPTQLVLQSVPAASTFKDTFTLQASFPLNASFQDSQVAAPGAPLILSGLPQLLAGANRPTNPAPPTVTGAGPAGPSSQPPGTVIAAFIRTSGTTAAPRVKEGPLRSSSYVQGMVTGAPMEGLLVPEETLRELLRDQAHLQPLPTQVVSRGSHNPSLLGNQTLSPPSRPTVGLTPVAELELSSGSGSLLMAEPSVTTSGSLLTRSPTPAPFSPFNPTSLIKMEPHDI
How it was run: as §1

ELK4 = molecular target: T3, ELK4 (Homo sapiens, UniProt P28324-2 1-405); conditions: protein: recombinant; tags: N-terminal GST; dsDNA, one strand shown
T3 sequence: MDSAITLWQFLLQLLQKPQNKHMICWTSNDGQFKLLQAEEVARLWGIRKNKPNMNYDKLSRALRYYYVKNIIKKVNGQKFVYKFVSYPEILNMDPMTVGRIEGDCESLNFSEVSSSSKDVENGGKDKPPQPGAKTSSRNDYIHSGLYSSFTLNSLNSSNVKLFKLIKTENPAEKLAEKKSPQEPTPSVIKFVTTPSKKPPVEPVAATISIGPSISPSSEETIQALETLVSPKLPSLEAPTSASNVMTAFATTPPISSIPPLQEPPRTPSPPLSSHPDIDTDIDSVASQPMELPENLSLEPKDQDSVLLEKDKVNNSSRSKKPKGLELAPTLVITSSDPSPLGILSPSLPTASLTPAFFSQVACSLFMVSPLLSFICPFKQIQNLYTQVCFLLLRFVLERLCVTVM
How it was run: as §1

ETV2 = molecular target: T4, ETV2 (Homo sapiens, UniProt O00321 1-342); conditions: protein: recombinant; tags: N-terminal GST; dsDNA, one strand shown
T4 sequence: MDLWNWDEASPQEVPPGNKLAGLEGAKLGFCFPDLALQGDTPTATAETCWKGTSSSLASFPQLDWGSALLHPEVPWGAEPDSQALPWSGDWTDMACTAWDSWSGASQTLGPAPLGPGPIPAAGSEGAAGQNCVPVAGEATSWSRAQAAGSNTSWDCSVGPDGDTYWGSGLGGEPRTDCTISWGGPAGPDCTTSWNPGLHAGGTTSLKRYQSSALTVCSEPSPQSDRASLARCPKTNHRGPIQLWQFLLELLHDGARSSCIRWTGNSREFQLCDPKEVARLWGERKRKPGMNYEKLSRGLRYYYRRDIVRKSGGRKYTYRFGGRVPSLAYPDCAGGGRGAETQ
How it was run: as §1

ELF3 = molecular target: T5, ELF3 (Homo sapiens, UniProt P78545 1-371); conditions: protein: recombinant; tags: N-terminal GST; dsDNA, one strand shown
T5 sequence: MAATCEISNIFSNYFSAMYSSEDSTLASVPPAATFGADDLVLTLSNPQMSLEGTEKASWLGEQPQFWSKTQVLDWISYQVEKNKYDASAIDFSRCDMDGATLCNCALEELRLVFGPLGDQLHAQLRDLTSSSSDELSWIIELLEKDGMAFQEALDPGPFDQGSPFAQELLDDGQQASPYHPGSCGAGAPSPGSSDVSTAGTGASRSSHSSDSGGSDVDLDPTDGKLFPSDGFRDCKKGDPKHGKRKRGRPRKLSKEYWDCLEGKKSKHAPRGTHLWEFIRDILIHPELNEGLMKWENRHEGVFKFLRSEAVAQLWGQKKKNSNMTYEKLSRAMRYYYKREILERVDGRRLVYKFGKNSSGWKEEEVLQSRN
How it was run: as §1

CRX = CRX (Homo sapiens, UniProt O43186 1-299); conditions: protein: recombinant; tags: N-terminal GST; dsDNA, one strand shown
CRX, sequence (O43186 whole entry): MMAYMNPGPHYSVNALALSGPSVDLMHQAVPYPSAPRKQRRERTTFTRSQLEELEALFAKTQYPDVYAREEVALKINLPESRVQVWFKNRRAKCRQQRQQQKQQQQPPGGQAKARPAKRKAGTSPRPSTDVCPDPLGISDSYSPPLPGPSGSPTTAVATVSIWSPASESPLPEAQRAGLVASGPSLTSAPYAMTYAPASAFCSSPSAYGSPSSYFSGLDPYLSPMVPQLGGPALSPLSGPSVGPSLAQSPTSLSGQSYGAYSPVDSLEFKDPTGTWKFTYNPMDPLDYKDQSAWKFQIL
How it was run: as §1

ETV1 = ETV1 (Homo sapiens, UniProt P50549 1-477); conditions: protein: recombinant; tags: N-terminal GST; dsDNA, one strand shown
ETV1, sequence (P50549 whole entry): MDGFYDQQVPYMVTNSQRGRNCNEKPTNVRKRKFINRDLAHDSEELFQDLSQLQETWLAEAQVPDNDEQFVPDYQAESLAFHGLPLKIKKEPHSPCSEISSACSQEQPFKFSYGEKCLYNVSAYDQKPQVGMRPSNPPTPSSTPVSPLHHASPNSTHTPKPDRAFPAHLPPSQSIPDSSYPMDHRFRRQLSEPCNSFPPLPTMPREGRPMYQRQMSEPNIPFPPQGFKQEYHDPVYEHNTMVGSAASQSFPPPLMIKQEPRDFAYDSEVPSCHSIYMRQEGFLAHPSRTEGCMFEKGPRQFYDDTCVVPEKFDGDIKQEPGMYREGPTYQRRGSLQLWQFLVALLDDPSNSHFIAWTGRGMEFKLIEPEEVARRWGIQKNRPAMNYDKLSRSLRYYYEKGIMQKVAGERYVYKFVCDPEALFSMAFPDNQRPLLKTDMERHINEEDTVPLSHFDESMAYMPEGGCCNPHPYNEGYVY
How it was run: as §1

ERF = molecular target: T6, ERF (Homo sapiens, UniProt P50548 1-548); conditions: protein: recombinant; tags: N-terminal GST; dsDNA, one strand shown
T6 sequence: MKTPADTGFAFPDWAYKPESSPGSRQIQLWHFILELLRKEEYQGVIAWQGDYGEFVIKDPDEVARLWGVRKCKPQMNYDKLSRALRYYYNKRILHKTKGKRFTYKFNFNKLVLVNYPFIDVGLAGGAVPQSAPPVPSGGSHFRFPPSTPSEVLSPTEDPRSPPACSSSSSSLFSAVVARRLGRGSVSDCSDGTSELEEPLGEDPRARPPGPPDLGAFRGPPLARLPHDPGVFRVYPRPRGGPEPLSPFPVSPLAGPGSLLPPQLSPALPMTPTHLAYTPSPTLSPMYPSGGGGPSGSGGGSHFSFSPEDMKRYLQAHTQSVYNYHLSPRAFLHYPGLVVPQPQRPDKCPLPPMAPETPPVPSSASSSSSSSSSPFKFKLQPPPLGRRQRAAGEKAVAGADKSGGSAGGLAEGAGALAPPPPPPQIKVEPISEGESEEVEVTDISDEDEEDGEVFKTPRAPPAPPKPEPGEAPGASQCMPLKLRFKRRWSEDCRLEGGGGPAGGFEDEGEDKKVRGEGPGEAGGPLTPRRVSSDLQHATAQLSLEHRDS
How it was run: as §1

ETV3L = molecular target: T7, ETV3L (Homo sapiens, UniProt Q6ZN32 1-361); conditions: protein: recombinant; tags: N-terminal GST; dsDNA, one strand shown
T7 sequence: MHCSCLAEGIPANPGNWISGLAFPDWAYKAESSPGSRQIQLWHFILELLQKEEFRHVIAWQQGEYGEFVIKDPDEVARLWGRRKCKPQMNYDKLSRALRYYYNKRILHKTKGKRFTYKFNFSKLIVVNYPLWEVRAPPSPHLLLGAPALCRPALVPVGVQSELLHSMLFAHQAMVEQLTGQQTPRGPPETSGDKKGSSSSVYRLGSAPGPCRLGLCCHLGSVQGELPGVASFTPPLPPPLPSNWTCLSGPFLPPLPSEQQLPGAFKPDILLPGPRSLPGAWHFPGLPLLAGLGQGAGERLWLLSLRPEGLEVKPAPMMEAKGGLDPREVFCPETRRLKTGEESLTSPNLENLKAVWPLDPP
How it was run: as §1

ETS2 = molecular target: T8, ETS2 (Homo sapiens, UniProt P15036 1-469); conditions: protein: recombinant; tags: N-terminal GST; dsDNA, one strand shown
T8 sequence: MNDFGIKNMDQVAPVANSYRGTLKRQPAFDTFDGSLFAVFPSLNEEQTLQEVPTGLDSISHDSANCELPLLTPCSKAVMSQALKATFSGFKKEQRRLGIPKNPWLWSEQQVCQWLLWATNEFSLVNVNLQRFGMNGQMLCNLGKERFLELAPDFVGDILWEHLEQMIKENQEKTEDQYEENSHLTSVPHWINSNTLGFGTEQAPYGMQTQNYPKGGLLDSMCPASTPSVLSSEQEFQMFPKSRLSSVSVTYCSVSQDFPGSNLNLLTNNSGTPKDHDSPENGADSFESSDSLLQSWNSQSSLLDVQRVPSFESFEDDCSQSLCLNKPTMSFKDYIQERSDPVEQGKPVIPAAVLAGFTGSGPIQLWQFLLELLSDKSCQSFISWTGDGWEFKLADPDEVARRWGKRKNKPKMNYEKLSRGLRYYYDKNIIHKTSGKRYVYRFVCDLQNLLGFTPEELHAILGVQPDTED
How it was run: as §1

SPDEF = molecular target: T9, SPDEF (Homo sapiens, UniProt O95238 1-335); conditions: protein: recombinant; tags: N-terminal GST; dsDNA, one strand shown
T9 sequence: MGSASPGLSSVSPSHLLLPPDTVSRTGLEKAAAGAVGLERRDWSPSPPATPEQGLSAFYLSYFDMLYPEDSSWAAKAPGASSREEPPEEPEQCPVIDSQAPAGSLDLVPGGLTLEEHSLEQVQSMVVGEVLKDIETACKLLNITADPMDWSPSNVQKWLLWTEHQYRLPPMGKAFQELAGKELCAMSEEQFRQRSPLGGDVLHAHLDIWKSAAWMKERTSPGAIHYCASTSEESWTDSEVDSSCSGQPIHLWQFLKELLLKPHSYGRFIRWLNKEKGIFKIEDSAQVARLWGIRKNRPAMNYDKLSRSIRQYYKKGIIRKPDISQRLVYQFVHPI
How it was run: as §1

ETV7 = molecular target: T10, ETV7 (Homo sapiens, UniProt Q9Y603 1-341); conditions: protein: recombinant; tags: N-terminal GST; dsDNA, one strand shown
T10 sequence: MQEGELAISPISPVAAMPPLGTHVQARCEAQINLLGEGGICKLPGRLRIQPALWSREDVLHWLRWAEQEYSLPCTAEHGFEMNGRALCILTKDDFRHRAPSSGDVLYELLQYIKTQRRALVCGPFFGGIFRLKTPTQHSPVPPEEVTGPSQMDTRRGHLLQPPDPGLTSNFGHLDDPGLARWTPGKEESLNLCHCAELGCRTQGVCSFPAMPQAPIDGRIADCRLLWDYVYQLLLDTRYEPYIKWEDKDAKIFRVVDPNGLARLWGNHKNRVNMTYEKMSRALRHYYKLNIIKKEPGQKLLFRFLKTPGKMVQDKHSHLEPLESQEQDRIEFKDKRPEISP
How it was run: as §1

ELF5 = molecular target: T11, ELF5 (Homo sapiens, UniProt Q9UKW6-2 1-255); conditions: protein: recombinant; tags: N-terminal GST; dsDNA, one strand shown
T11 sequence: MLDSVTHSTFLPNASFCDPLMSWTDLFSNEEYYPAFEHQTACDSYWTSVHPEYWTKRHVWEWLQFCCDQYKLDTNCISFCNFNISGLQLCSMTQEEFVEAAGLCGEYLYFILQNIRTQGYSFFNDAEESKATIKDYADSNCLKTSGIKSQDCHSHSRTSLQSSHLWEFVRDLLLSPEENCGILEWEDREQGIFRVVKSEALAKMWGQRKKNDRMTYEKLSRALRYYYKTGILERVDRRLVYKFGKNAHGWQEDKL
How it was run: as §1

ETV3 = molecular target: T12, ETV3 (Homo sapiens, UniProt P41162-2 1-143); conditions: protein: recombinant; tags: N-terminal GST; dsDNA, one strand shown
T12 sequence: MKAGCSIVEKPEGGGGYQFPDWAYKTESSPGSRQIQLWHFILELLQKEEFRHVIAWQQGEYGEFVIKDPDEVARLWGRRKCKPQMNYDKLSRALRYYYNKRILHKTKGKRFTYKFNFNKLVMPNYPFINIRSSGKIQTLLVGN
How it was run: as §1

ETV6 = ETV6 (Homo sapiens, UniProt P41212 1-452); conditions: protein: recombinant; tags: N-terminal GST; dsDNA, one strand shown
ETV6, sequence (P41212 whole entry): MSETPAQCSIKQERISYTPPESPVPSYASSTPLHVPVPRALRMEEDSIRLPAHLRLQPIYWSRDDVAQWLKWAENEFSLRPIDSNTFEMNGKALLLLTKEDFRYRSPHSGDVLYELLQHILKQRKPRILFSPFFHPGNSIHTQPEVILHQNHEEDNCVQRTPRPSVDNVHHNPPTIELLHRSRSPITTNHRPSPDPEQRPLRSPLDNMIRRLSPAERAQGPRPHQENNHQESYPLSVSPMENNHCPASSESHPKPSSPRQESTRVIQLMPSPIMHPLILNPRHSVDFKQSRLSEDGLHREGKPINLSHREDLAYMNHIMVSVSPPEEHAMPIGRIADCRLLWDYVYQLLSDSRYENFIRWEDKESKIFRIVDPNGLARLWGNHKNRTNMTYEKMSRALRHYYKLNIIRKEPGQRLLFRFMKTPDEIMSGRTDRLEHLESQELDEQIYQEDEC
How it was run: as §1

ATCTAA
binding signal (FEV): 1.14 fold enrichment (6-mer frequency, TF over GST control) | binding signal (ETV5): 1.15 fold enrichment (6-mer frequency, TF over GST control) | binding signal (HSF1): 1.49 fold enrichment (6-mer frequency, TF over GST control) | binding signal (SPIC): 1.13 fold enrichment (6-mer frequency, TF over GST control) | binding signal (ELF4): 1.23 fold enrichment (6-mer frequency, TF over GST control) | binding signal (ELK4): 1.24 fold enrichment (6-mer frequency, TF over GST control) | binding signal (ETV2): 1.22 fold enrichment (6-mer frequency, TF over GST control) | binding signal (ELF3): 1.12 fold enrichment (6-mer frequency, TF over GST control) | binding signal (CRX): 1.83 fold enrichment (6-mer frequency, TF over GST control) | binding signal (ETV1): 1.16 fold enrichment (6-mer frequency, TF over GST control) | binding signal (ERF): 1.2 fold enrichment (6-mer frequency, TF over GST control) | binding signal (ETV3L): 1.19 fold enrichment (6-mer frequency, TF over GST control) | binding signal (ETS2): 1.2 fold enrichment (6-mer frequency, TF over GST control) | binding signal (SPDEF): 1.11 fold enrichment (6-mer frequency, TF over GST control) | binding signal (ETV7): 1.22 fold enrichment (6-mer frequency, TF over GST control) | binding signal (ELF5): 1.17 fold enrichment (6-mer frequency, TF over GST control) | binding signal (ETV3): 1.24 fold enrichment (6-mer frequency, TF over GST control) | binding signal (ETV6): 1.17 fold enrichment (6-mer frequency, TF over GST control)
